Bioassay records as filed in PubChem BioAssay.
Most compounds without a hit are left out; they make up all but 2.9% or so of the library.
EPAC2 antag – validation of human EPAC2 antagonists; Q8WZA2; EPAC2 Rap1B BODIPY-GDP exchange, fluorescence; Potency, µM (doses to about 112 µM), inactives show at the highest dose activity, negative = inhibition, hits mostly inhibitors; 16,000 compounds, 1.7% hits;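 further: 100% = activation by cAMP agonist control; nearly all actives have a fitted effect of over 40% in size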
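Fluorescent exchange read-out: 100 nM EPAC2 with 250 nM RAP1B–BODIPY-GDP and 50 uM GDP; BODIPY-GDP release lowers fluorescence. Read at 480/540 nm every 5 min for 30 min at room temperature; normalized to 6.5 mM cAMP.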
EPAC1 ag val – human EPAC1 agonism, validation | O95398 | EPAC1 Rap1b BODIPY-GDP exchange, fluorescence | Potency, µM, without a hit: max response, positive = active, hits mostly activators | 16,000 compounds, 1% hits; further: nearly all actives have a fitted effect of over 70% in size
* = called active by the depositor; i = inactive; ? = inconclusive; ! = repeats disagree; [ ] = dose if it differs, or a comment. The call rests on the fitted dose curve; in most records, active means well fitted curve in the direction sought with a large enough effect; inconclusive means small, poorly fitted or top-dose-only effect, or another doubt; inactive means no such curve, though single readings can be large; an effect the other way counts as inactive or inconclusive. Unless noted, on the % scale 0 is the no-effect control and ±100 the full control effect; potency means the concentration at half of the fitted maximal effect.

SMILES	EPAC2 antag	EPAC1 ag val
O=C(C[C@@H]1NCCC[C@H]1O)Cn1cnc2cc(Br)c(Cl)cc2c1=O	17%	-16%
O=C(O)c1ccccc1-c1c2cc(Br)c(=O)cc-2oc2[c]([Hg])c(O)c(Br)cc12	i	?
O=C(Nc1ccccc1-c1ccc(Cl)cc1)c1cccnc1Cl	8.9µM*	25%
O=C1OC2(c3cc(Br)c(O)cc3Oc3c2cc(Br)c(O)[c]3[Hg])c2ccccc21 (stereo not drawn)	i	40µM*!
COP(=S)(OC)Oc1ccc(SC)c(C)c1	?	10%
NCCc1cc(O)c(O)cc1O	-10%	112µM*
CN[C@]1(c2ccccc2Cl)CCCCC1=O	-7%	6%
Cl.Cl.Cl.Cl.Cl.Cl.N.N.N.N.NNNNN.NNNNN.O.O.[Ru].[Ru].[Ru]	56µM*	-15%
CC1(C)CC/C(=C/c2ccc(Cl)cc2)C1(O)Cn1cncn1 (stereo not drawn)	?	14%
CCN(CC)CCO[C@H]1CC[C@@]2(C)C(=CC[C@@H]3[C@@H]2CC[C@]2(C)C(=O)CC[C@@H]32)C1	5%	23%
COc1cc(C[C@@H](C)N)c(OC)cc1Br	6%[239 µM]	-14%
Cc1ccccc1-n1c(C)nc2ccccc2c1=O	5%[239 µM]	-9%
CCC/C=C/C=C/C(=O)O[C@H]1/C(=C/C(=O)OC)C[C@H]2C[C@H]([C@@H](C)O)OC(=O)C[C@H](O)C[C@@H]3C[C@H](OC(C)=O)C(C)(C)[C@](O)(C[C@@H]4C/C(=C/C(=O)OC)C[C@H](/C=C/C(C)(C)[C@]1(O)O2)O4)O3	-29%	-78%
CCOC(=O)/C=C(C)/C=C/C[C@@H](C)CCCC(C)C	-17%	-29%
Oc1cc(Cl)ccc1Oc1ccc(Cl)cc1Cl	11µM*!	?
CCCCCCC(C)(C)c1ccc([C@@H]2C[C@H](O)CC[C@@H]2CCCO)c(O)c1	28µM*	-53%
C[C@]12CC[C@H]3[C@@H](CCC4=CC(=O)CC[C@@]43C)[C@@H]1CC[C@@H]2OC(=O)CCc1ccccc1	-10%[239 µM]	21%
C[C@]12CC[C@H]3[C@@H](CC[C@@]45O[C@@H]4C(O)=C(C#N)C[C@]35C)[C@@H]1CC[C@@H]2O	19%	-8%
Clc1ccc(CSC(Cn2ccnc2)c2ccc(Cl)cc2Cl)cc1 (stereo not drawn)	45µM*!	50µM*!
C[C@@H]1[C@H](O)[C@@H](C)C=CC=CCCC=CC=CC=CC=C[C@H](O[C@H]2O[C@@H](C)[C@H](O)[C@@H](N)[C@@H]2O)CC2O[C@](O)(C[C@@H](O)[C@H](O)CC[C@@H](O)C[C@@H](O)C[C@@H](O)CC(=O)O[C@H]1C)C[C@H](O)[C@H]2C(=O)O	17%	21%
C=C[C@H]1CN2CC[C@H]1C[C@H]2[C@H](OC(=O)OCC)c1ccnc2ccc(OC)cc12	-10%	-18%
Cc1c(C(=O)c2cccc3ccccc23)c2cccc3c2n1[C@H](CN1CCOCC1)CO3	-23%	?
CC(C)CCC(=O)O[C@H]1CC[C@H]2[C@@H]3CCC4=CC(=O)CC[C@]4(C)[C@H]3CC[C@]12C	-14%	6%
CCCn1c(C)c(C(=O)c2cccc3ccccc23)c2ccccc21	20µM*	2%
CCCCCc1cc(O)c2c(c1)OC(C)(C)[C@@H]1CCC(C)=C[C@@H]21	?	-67%
SMILES	EPAC2 antag	EPAC1 ag val
COc1ccc2c3c([nH]c2c1)C(C)=NCC3	-8%	?
O=c1c2ccccc2[se]n1-c1ccccc1	40µM*!	8%
O=C(O)COc1ccc(Cl)cc1Cl	-13%	29%
[S]=[Sb](=[S])[S][Sb](=[S])=[S]	23%	-4%
CCCC[C@H]1C(=O)O[C@H](C)[C@H](NC(=O)c2cccc(NC=O)c2OC)C(=O)O[C@@H](C)[C@@H]1OC(=O)CC(C)C	?	-47%
CO[C@H]1[C@@H](O)C[C@H](O[C@H]2[C@@H](O)C[C@H](O[C@H]3[C@@H](O)C[C@H](O[C@H]4CC[C@@]5(C)[C@H](CC[C@@H]6[C@@H]5C[C@@H](O)[C@]5(C)[C@@H](C7=CC(=O)OC7)CC[C@]65O)C4)O[C@@H]3C)O[C@@H]2C)O[C@@H]1C	-9%	-30%
O=S(=O)(O)C(F)(F)C(F)(F)C(F)(F)C(F)(F)C(F)(F)C(F)(F)C(F)(F)C(F)(F)F	100µM*	-229%
COc1ccc(CCN)cc1O	0%	-2%
C=CC[C@]1(O)CC[C@H]2[C@@H]3CCC4=CCCC[C@@H]4[C@H]3CC[C@@]21C	-8%	-1%
CN(C)CCCCCCN(C)C (tested in a mixture with another compound)	3%	-10%
O=c1[nH]cc(N(CCCl)CCCl)c(=O)[nH]1	71µM*	-6%
CCC(=O)C(CC(C)N(C)C)(c1ccccc1)c1ccccc1 (stereo not drawn)	12%[239 µM]	?
CCOC(=O)[C@]12Cc3cc4c(cc3[C@H]1N(Cc1ccccc1)C(=O)c1ccccc12)OCO4	?	23%
O=C1c2ccccc2C(=O)C1C(=O)C(c1ccccc1)c1ccccc1	79µM*	21%
Cc1ccc2c(c1)[C@]13CCCC[C@@H]1[C@H](C2)N(C)CC3	4%	20%
O=C1CN=C(c2ccccc2)c2cc(Cl)ccc2N1CC1CC1	22µM*	-16%
CCCCCCCCc1ccc(O)cc1	35µM*	-225%
